Experimental data reported in the supplement of paper PMC13380429.
Values without a mark were called inactive.

Tested on: Vero E6 infected with SARS-CoV-2
Experiment: inhibition of SARS-CoV-2 cytopathic effect; higher = more antiviral protection, active = above 15
Conditions: 48 h

| SMILES | inhibition of SARS-CoV-2 cytopathic effect (1 nM) | inhibition of SARS-CoV-2 cytopathic effect (8.33 nM) | inhibition of SARS-CoV-2 cytopathic effect (100 nM) | inhibition of SARS-CoV-2 cytopathic effect (833.33 nM) | inhibition of SARS-CoV-2 cytopathic effect (10000 nM) |
| --- | --- | --- | --- | --- | --- |
| CCc1cccc(N(C)C(=N)Nc2cccc3ccccc23)c1 [aptiganel] | 1.52% | 1.91% | 1.39% | -2.33% | -4.82% |
| CCC(c1ccccc1)c1c(O)c2ccccc2oc1=O (stereo not given) [phenprocoumon] | -0.55% | 0.6% | 1.1% | -0.13% | -0.87% |
| O=c1cc[nH]c(=O)[nH]1 [uracil] | -0.48% | 2.2% | 2.09% | 1.66% | -2.12% |
| c1ccc2c(-c3cnn4cc(-c5ccc(N6CCNCC6)cc5)cnc34)ccnc2c1 | 1.9% | 4.28% | 1.29% | -6.31% | -26.3% |
| COc1ccccc1OC(=O)c1ccccc1OC(C)=O [guacetisal] | -0.24% | -1.18% | 1.85% | 4.31% | -0.68% |
| CN(C)c1ccc2nc3ccc(=[N+](C)C)cc-3sc2c1 [methylene-blue] | -2.26% | -2.37% | -2.19% | 8.6% | -7.29% |
| O=C(O)CCc1ccc(NCc2cccc3c2CCCN3CCOc2ccccc2)cc1F | 2.94% | 4.34% | -0.81% | 1.53% | 0.9% |
| COc1ccc(S(=O)(=O)Nc2cccnc2Nc2ccc(O)cc2)cc1 | 1.18% | 4.25% | 1.28% | 0.22% | 1.62% |
| O=C1CN(/N=C/c2ccc([N+](=O)[O-])o2)C(=O)N1 [nitrofurantoin] | -0.06% | -0.32% | 0.43% | 0.55% | 1.5% |
| O=c1oc(-c2ccc(C(F)(F)F)cc2)nn1Cc1cc(Cl)ccc1O | -2.43% | -1.09% | 3.13% | 3.7% | 13.8% |
| CCN(CC)CCNc1ccc(CO)c2sc3ccccc3c(=O)c12 [hycanthone] | -3.88% | -2.41% | -0.96% | -2.51% | 0.99% |
| COC(=O)C1=C(C)NC(C)=C(C(=O)NCCCN2CCC(c3ccccc3)(c3ccccc3)CC2)C1c1ccc([N+](=O)[O-])cc1 (stereo not given) | 1.77% | 1.95% | 0.45% | 0.78% | 48.8% (active) |
| CCC(=O)NO | 3% | 3.18% | 1.27% | 1.39% | 2.29% |
| COc1cc(N2CCC(N)CC2)ccc1Nc1ncc(Cl)c(-c2c[nH]c3ccccc23)n1 | -1% | 0.49% | -1.87% | -3.58% | -8.45% |
| O=C1Nc2cc(Cl)c(Cl)cc2N2CCNC[C@H]12 | -0.02% | -0.54% | 1.72% | 0.92% | 1.67% |
| CCCN(CCC)[C@H]1CCc2ccc(O)cc2C1 [7-hydroxy-DPAT] | 0.73% | 2.39% | 0.54% | -0.29% | 0.48% |
| CC(CCc1ccccc1)NCC(O)c1ccc(O)c(C(N)=O)c1 (stereo not given) [labetalol] | -0.33% | 0.13% | 0.47% | 0.67% | -2.41% |
| O=C(COc1cccc2c(=O)[nH]ccc12)c1ccccc1 | -1.31% | 1.84% | -0.2% | -0.52% | 0.99% |
| COc1ccc2[nH]c([S+]([O-])Cc3ncc(C)c(OC)c3C)nc2c1 (stereo not given) [omeprazole] | 0.48% | 2.24% | 1.08% | 3.07% | 1.79% |
| CC(C)NCC(O)c1ccccc1Cl (stereo not given) [clorprenaline] | 2.05% | 1% | 0.74% | 1.39% | -1.17% |
| Cc1noc2c1-c1ccccc1C(c1ccc(Cl)cc1)=N[C@H]2CC(N)=O | -3.02% | 0.61% | -3.13% | 0.14% | -11.1% |

| SMILES | inhibition of SARS-CoV-2 cytopathic effect (1 nM) | inhibition of SARS-CoV-2 cytopathic effect (8.33 nM) | inhibition of SARS-CoV-2 cytopathic effect (100 nM) | inhibition of SARS-CoV-2 cytopathic effect (833.33 nM) | inhibition of SARS-CoV-2 cytopathic effect (10000 nM) |
| --- | --- | --- | --- | --- | --- |
| O=C(O[C@H]1[C@H](OC(=O)c2cccnc2)[C@@H](OC(=O)c2cccnc2)[C@H](OC(=O)c2cccnc2)[C@@H](OC(=O)c2cccnc2)[C@H]1OC(=O)c1cccnc1)c1cccnc1 [inositol-hexanicotinate] | 2.01% | 3.15% | 2.82% | 0.04% | 0.85% |
| Nc1ncc(Cc2ccc(Br)cc2)s1 | -0.22% | 1.1% | 2.74% | 2.26% | 2.73% |
| O=C1c2c(O)cccc2Cc2cccc(O)c21 [anthralin] | -1.32% | -2.05% | 0.93% | -2.71% | -1.19% |
| O=C(O)c1c(Cl)c(Cl)c(Cl)c(Cl)c1-c1c2cc(I)c(=O)c(I)c-2oc2c(I)c(O)c(I)cc12 [rose-bengal] | -2.56% | -2.17% | 1.8% | -2.12% | -13.9% |
| O=C(O)CCc1ccc(NCc2cccc(Oc3ccccc3)c2)cc1 | 1.33% | -1.1% | -1.51% | -0.16% | -0.27% |
| CC(=O)Nc1ccc(OCC(O)CNC(C)C)cc1 (stereo not given) [practolol] | 0.44% | 0.3% | 0.26% | 2.84% | 5.44% |
| CCN(CCCCOC(=O)c1ccc(OC)c(OC)c1)C(C)Cc1ccc(OC)cc1 (stereo not given) [mebeverine] | 1.37% | -1.75% | -0.83% | -1.35% | -3.11% |
| N#Cc1ccccc1OCC(O)CNCCNC(=O)Nc1ccccc1 (stereo not given) | 0.6% | 0.87% | -0.54% | 0.35% | -2.72% |
| CN(c1nccc(=O)[nH]1)C1CCN(c2nc3ccccc3n2Cc2ccc(F)cc2)CC1 [mizolastine] | -1.24% | -0.74% | 0.47% | 0.93% | -1.33% |
| Nc1ccc(S(=O)(=O)Nc2cnc3ccccc3n2)cc1 [sulfaquinoxaline] | -0.58% | 1.74% | -1.77% | -2.18% | 1.39% |
| COc1cc2c(cc1F)C(c1ccccc1Cl)=Nc1c(n[nH]c1C)N2 | 1.86% | 1.62% | -1.34% | 2.98% | 2.4% |
| O=C(O)c1ccccc1NCCc1ccccc1 [tromaril] | -2.04% | 0.78% | 1.18% | 1.39% | 1.35% |
| NCCc1ccc(O)c(O)c1 [dopamine] | -0.56% | 0.74% | -0.35% | 0.38% | 0.14% |
| C[n+]1c2cc(N)ccc2cc2ccc(N)cc21.Nc1ccc2cc3ccc(N)cc3nc2c1 [acriflavine] | 2.32% | 1.62% | 1.04% | -1.18% | -12.9% |
| CC(C)CN(C[C@@H](O)[C@H](Cc1ccccc1)NC(=O)O[C@H]1CCOC1)S(=O)(=O)c1ccc(N)cc1 [amprenavir] | -0.22% | 1.43% | -0.29% | -1.76% | -0.72% |
| C=CC(=O)N1CCN(C(=O)CNc2cc(I)c(Cl)cc2O)CC1 [K-Ras(G12C)-inhibitor-12] | 3.63% | 2.32% | 7.62% | 24.7% (active) | 30.4% (active) |
| O=c1ncccn1[C@@H]1O[C@H](CO)[C@@H](O)[C@H]1O [zebularine] | -2.02% | -1.31% | 1.93% | 1.42% | -1.45% |
| Cc1oc(=O)oc1COC(=O)C1=C([C@H]2CCCO2)S[C@@H]2[C@@H]([C@@H](C)O)C(=O)N12 [faropenem-medoxomil] | 2.73% | -1.09% | -0.59% | 2.96% | 1.04% |
| Cc1c(F)cccc1NC(=O)Nc1ccc(Cl)c(S(=O)(=O)[C@H]2CCCNC2)c1O [danirixin] | -0.94% | -0.94% | -0.32% | -0.62% | 2.67% |
| NC(=O)C[C@H](N)C(=O)O [L-asparagine] | -2.05% | -1.93% | -3.65% | -1.45% | -0.9% |
| COc1cc(/C=C/C(=O)O)ccc1O [ferulic-acid] | 2.44% | -0.76% | -1.01% | 3% | -0.17% |
